{"source": "PubChem BioAssay (NCI)", "key": {"[1]": {"test": "NCI Yeast Anticancer Drug Screen. Data for the rad50 strain (AID 155);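 also: 0% = growth of vehicle-only cultures of the same strain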", "conditions": "S. cerevisiae rad50 strain growth inhibition; at 50.0 µM; active compounds read high", "how_it_was_run": "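Yeast carrying a defined DNA repair defect were exposed to test compounds, and growth was compared with vehicle-treated controls to give percent inhibition.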"}, "[2]": {"test": "NCI Yeast Anticancer Drug Screen. Data for the mec2-1 strain (AID 157)", "conditions": "S. cerevisiae mec2-1 strain, at 50.0 µM, active compounds read high", "how_it_was_run": "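mec2-1 yeast strain, carrying an alteration in DNA damage repair or cell cycle control, was exposed to compounds; growth inhibition was measured relative to vehicle-treated controls.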"}, "[3]": {"test": "NCI Yeast Anticancer Drug Screen. Data for the sgs1 mgt1 strain (AID 161);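 also: 0% = growth of cultures given vehicle only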", "conditions": "S. cerevisiae sgs1 mgt1 strain, at 50.0 µM, active compounds read high", "how_it_was_run": "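Growth of a repair-deficient yeast mutant was monitored after compound treatment and expressed as inhibition relative to vehicle-treated cultures.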"}, "[4]": {"test": "NCI Yeast Anticancer Drug Screen. Data for the cln2 rad14 strain (AID 165);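 also: 0% = growth equal to vehicle treated cultures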", "conditions": "S. cerevisiae cln2 rad14 strain, at 50.0 µM, active compounds read high", "how_it_was_run": "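Yeast carrying cln2 and rad14 alterations (cell cycle control and DNA damage repair) were exposed to compounds. Growth inhibition was measured against vehicle-treated controls.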"}, "[5]": {"test": "NCI Yeast Anticancer Drug Screen. Data for the bub3 strain (AID 167)", "conditions": "S. cerevisiae bub3 mutant strain, at 50.0 µM, active compounds read high", "how_it_was_run": "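Compounds were applied to a genetically altered yeast strain carrying a cell-cycle control defect. Growth inhibition was scored against vehicle-treated controls.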"}, "[6]": {"test": "NCI Yeast Anticancer Drug Screen. Data for the mlh1 rad18 strain (AID 175)", "conditions": "S. cerevisiae mlh1 rad18 strain growth inhibition; at 50.0 µM; active compounds read high", "how_it_was_run": "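Growth inhibition of the yeast strain was measured after compound exposure and expressed relative to vehicle-treated controls. The strain carries defined defects in DNA damage repair.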"}}, "note": "Compounds without any hit were thinned out: in the full panel of roughly 79,000, 15% have a hit. Unmarked numbers belong to inactive results. The source made the active and inactive calls. Rule as the data show it: active = growth inhibition above about 70%; inactive = the rest."}
{"smiles": "O=S(=O)(c1ccc(I)cc1)c1ccc(I)cc1", "values": [{"measurement": "growth inhibition", "setting": "[1]", "result": 22.6, "unit": "%"}, {"measurement": "growth inhibition", "setting": "[2]", "result": 0.1, "unit": "%"}, {"measurement": "growth inhibition", "setting": "[3]", "result": -9.15, "unit": "%"}, {"measurement": "growth inhibition", "setting": "[4]", "result": 5.2, "unit": "%"}, {"measurement": "growth inhibition", "setting": "[5]", "result": 5.35, "unit": "%"}, {"measurement": "growth inhibition", "setting": "[6]", "result": 3.7, "unit": "%"}]}
{"smiles": "O=S(=O)(Nc1cccc(Cl)c1)c1ccc(Cl)cc1", "values": [{"measurement": "growth inhibition", "setting": "[1]", "result": "99.7% (active)"}, {"measurement": "growth inhibition", "setting": "[2]", "result": "99.8% (active)"}, {"measurement": "growth inhibition", "setting": "[3]", "result": "99.8% (active)"}, {"measurement": "growth inhibition", "setting": "[4]", "result": "99.6% (active)"}, {"measurement": "growth inhibition", "setting": "[5]", "result": "99.7% (active)"}, {"measurement": "growth inhibition", "setting": "[6]", "result": "99.7% (active)"}]}
{"smiles": "C(=C(Sc1ccccc1)Sc1ccccc1)C(Sc1ccccc1)c1ccccc1", "note": "(stereo not drawn)", "values": [{"measurement": "growth inhibition", "setting": "[1]", "result": 12.5, "unit": "%"}, {"measurement": "growth inhibition", "setting": "[2]", "result": 21.9, "unit": "%"}, {"measurement": "growth inhibition", "setting": "[3]", "result": -5.35, "unit": "%"}, {"measurement": "growth inhibition", "setting": "[4]", "result": 10.8, "unit": "%"}, {"measurement": "growth inhibition", "setting": "[5]", "result": 20.7, "unit": "%"}, {"measurement": "growth inhibition", "setting": "[6]", "result": -13.6, "unit": "%"}]}
